An excerpt weighted towards active compounds, which were near 9.4% of everything screened.
ELG1 genotox – genotoxicity induction in ELG1-luciferase HEK293T cells; HEK293T ELG1-luciferase reporter, luminescence, 16 h; Potency, µM (top dose mostly 46 µM), without a hit: top-dose activity change, positive = activation, usual class: activators; 330,000 compounds, 1.3% hits; AID 504466; further: % of control where 0% means no effect; nearly all actives have a fitted effect of over 60% in size
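Cells (2,000/well) expressing the ELG1-luciferase fusion are dosed by pin tool and kept 16 hr at 37 °C, 5% CO2. Signal comes from ONE-Glo luciferase reagent after 30 min at room temperature.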
ELG1 repair inh – inhibitors of ELG1-dependent DNA repair in HEK293T cells | Potency, µM (doses to about 46.1 µM), for inactives: at the top dose activity change, negative = inhibition, usual class: inhibitors | HEK293T ELG1-luciferase reporter, luminescence, 16 h; DNA damage induced by 5-fluorouridine | 330,000 compounds, 2.3% hits; further: on the % scale 0 is the no-effect control and ±100 the full control effect; nearly all actives have a fitted effect of over 55% in size
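HEK293T cells expressing luciferase-tagged ELG1 (2,000/well) received 5-Fluorouridine plus compound or DMSO for 16 hr at 37 °C. Luciferase was read by ONE-Glo luminescence after 30 min at room temperature.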
SMN2 splice enh – enhancers of SMN2 splice variant expression; HEK293 SMN2-luciferase splicing reporter, luminescence, 30-36 h; Potency, µM (series often up to 46.1 µM), inactives show top-dose activity change, positive = activation, usual class: activators; 210,000 compounds, 2.8% hits; AID 1458; further: % of control where 0% means no effect; nearly all actives have a fitted effect of over 55% in size
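qHTS luciferase splicing reporter: luminescence rises when SMN2 exon 7 is included in transfected HEK293 cells. Compound exposure lasted 30-36 h at 37C, with 4.5 mM final sodium butyrate as control, followed by a ONE-Glo read.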
Rab9 promoter act – Rab9 promoter activation; Huh7 Rab9 promoter-luciferase reporter, luminescence, 24 h; Potency, µM (highest dose often 9.22 µM), for inactives: at the top dose activation, negative = inhibition, actives largely listed as activators; 320,000 compounds, 2.8% hits; AID 485297; further: % of control where 0% means no effect; nearly all actives have a fitted effect of over 60% in size
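Luminescence from Amplite-detected luciferase (10 minutes, ambient) reports Rab9 promoter activation. Before that, stable Rab9-luciferase Huh7 cells (1500/well, reduced-serum OP-MEM I plus 10% FBS) were exposed to compound for 24 hours at 37C.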
NPC1 prom act – activators of NPC1 promoter. Huh7 NPC1 promoter luciferase reporter, 24 h. Potency, µM (titrated, usually from 9.22 µM), for inactives: at the top dose activation, actives largely listed as activators. 320,000 compounds, 2.4% hits. AID 485313; further: % of control where 0% means no effect; nearly all actives have a fitted effect of over 60% in size
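In 1536-well qHTS, Huh7 cells harboring an NPC1 promoter–luciferase construct received compound for 24 h; activation was quantified by luminescence following luciferase reagent addition.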
FLuc counter – firefly luciferase modulation, counter-screen for miR-21 project; P08659; purified FLuc, Km substrates, luminescence inhibition; Potency, µM (series often up to 57.5 µM), for the others: at the top dose activity change, negative = inhibition, hits mostly inhibitors; 360,000 compounds, 6.9% hits;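 further: plate controls were vehicle for no effect and reference inhibitor for full effect; nearly all actives have a fitted effect of over 55% in size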
Target sequence (P08659 whole entry, looked up): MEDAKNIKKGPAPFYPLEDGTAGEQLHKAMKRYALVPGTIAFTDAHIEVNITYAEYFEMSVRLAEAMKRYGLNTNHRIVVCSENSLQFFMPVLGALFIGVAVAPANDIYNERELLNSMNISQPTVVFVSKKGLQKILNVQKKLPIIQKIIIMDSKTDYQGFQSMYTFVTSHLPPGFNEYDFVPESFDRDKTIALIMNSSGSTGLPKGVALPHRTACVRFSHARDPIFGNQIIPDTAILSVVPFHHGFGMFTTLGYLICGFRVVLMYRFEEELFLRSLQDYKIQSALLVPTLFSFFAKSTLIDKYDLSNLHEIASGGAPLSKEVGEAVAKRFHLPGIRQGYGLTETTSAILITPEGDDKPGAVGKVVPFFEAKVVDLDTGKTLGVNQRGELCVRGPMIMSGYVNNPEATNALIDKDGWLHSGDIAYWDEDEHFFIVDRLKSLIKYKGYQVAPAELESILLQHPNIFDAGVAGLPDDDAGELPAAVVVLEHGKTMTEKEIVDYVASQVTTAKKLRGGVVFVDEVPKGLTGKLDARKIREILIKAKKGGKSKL
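Purified P. pyralis luciferase, 10 nM final, with Km-level 10 uM D-luciferin and 10 uM ATP in 50 mM Tris acetate pH 7.5, 10 mM Mg acetate, 0.01% Tween-20, 0.05% BSA; 6-point qHTS titration about 60 µM downward; luminescence read.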
* hit, by the source's call; ? = inconclusive; . = not tested or not shown; [ ] = another dose, or the depositor's remark. The call rests on the fitted dose curve; in most records, active means well fitted curve in the direction sought with a large enough effect; inconclusive means small, poorly fitted or top-dose-only effect, or another doubt; inactive means no such curve, though single readings can be large; an effect the other way counts as inactive or inconclusive. Potency means the concentration at half of the fitted maximal effect.

SMILES	ELG1 genotox	ELG1 repair inh	SMN2 splice enh	Rab9 promoter act	NPC1 prom act	FLuc counter
O=C(OCc1cccc([N+](=O)[O-])c1)c1ccc2ccccc2n1	2.6%	-1.1%	12.5%	-2.6%	-28.9%	26.9µM*
COc1ccc(OC)c(NCc2cccn2-c2nnc(N3CCCCC3)s2)c1	.	.	.	.	.	-19.8%
Cn1c(=O)oc2cc(S(=O)(=O)N3CCCC(C(=O)N4CC=C(c5ccccc5)CC4)C3)ccc21 (centres undefined)	-10.0%	5.8µM*	-56.8%	-31.2%	-13.9%	-9.7%
COc1ccc(NC(=O)CCCSc2nc(-c3ccco3)cc(C(F)(F)F)n2)cc1OC	-10.5%	20.6µM*	25.5%	1.1%	-2.0%	4.6%
Clc1cccc(-n2ncc3c(Nc4ccc5c(c4)OCCO5)ncnc32)c1	.	.	.	.	.	13.5µM*
Cc1csc(NC(=O)c2ccc3ccccc3n2)n1	?	?	.	1.12µM*	0.501µM*	1.07µM*
CC1CCN(C(=O)C2COc3ccccc3C2)CC1 (centres undefined)	.	.	.	.	.	-1.2%
O=C1OC(c2ccccc2)=N/C1=C\C=C\c1ccco1	-0.7%	8.2%	.	0.8%	-1.9%	4.78µM*
COc1ccccc1C(=O)c1cn(CC(=O)Nc2ccccc2F)c2nc(C)ccc2c1=O	.	.	.	.	.	-5.9%
O=c1cnn(-c2ccccc2)c(-c2ccccc2)c1	-7.5%	16.4%	-8.3%	5.4%	27.2%	10.7µM*
CC(C)(C)c1ccc(O)c(CN(Cc2cc(C(C)(C)C)ccc2O)c2ccccc2)c1	.	.	-2.0%[9.22 µM]	.	.	.
Cc1ccc(NC(=S)C2=C(O)c3ccccc3N(C)S2(=O)=O)cc1	-5.6%	-0.7%	-10.1%	4.8%	-0.4%	19µM*
CN(c1ccccc1)S(=O)(=O)c1cccc(NC(=O)C2=NN(c3ccccc3)C(=O)CC2)c1	1.0%	7.3µM*	.	.	.	.
CC1=Nc2ccccc2/C1=C\c1nc(-c2ccccc2)oc1O	0.5%	12.6%	-11.6%	2.1%	0.6%	16.9µM*
C/C(=N/NC(=O)c1ccncc1)c1c[nH]c2ccccc12	2.6%	?	-5.3%	1.9%	-2.2%	-7.1%
CN(c1nnc(NC(=O)Nc2ccc(Br)cc2)s1)C1CCCCC1	.	.	.	.	.	6.4%
CCOc1ccccc1CNC(=O)c1cc(-c2ccc(OC)cc2)nc2ccc(C(C)C)cc12	.	.	.	.	.	1.1%
Brc1ccccc1-n1nnc(-c2nccs2)n1	8.2µM*	?	.	1.41µM*	2.51µM*	7.57µM*
COc1cccc(C2=NOC(C(=O)NC(C)C)C2)c1 (centres undefined)	1.3%	7.7%	1.5%	-3.9%	1.0%	-1.9%
CCc1ccc(NC(=O)COCc2cc(-c3ccc(F)cc3)on2)cc1	.	.	12.0%	.	.	-3.8%
Cc1ccc(-n2c(=O)c3c(c4cc(C)ccc4n3C)n(CC(=O)Nc3ccc(F)cc3)c2=O)cc1	.	.	.	.	.	-2.5%
CN(Cc1ccccc1)C(=O)c1ccc2c(c1)OCO2	0.4%	?	-10.6%	3.4%	-0.5%	1.6%
CC(CCc1ccccc1)NC(=O)Cn1c(=O)nc(-c2ccccc2F)c2cc(Cl)ccc21 (centres undefined)	.	.	.	.	.	-6.0%
Cc1nc(N)sc1C(=O)Nc1ccccc1	?	?	27.7%	?	?	?
CCOc1ccc(NC(=O)CSc2cn(CC(=O)N3CCOCC3)c3ccccc23)cc1	.	.	.	.	.	5.2%
SMILES	ELG1 genotox	ELG1 repair inh	SMN2 splice enh	Rab9 promoter act	NPC1 prom act	FLuc counter
Cc1ccc(OCC(=O)O/N=C(\N)c2ccccn2)cc1C	8.2µM*	?	.	?	2.24µM*	12µM*
CC(C)(C)NC(=S)NCCc1ccccc1	?	?	.	1.78µM*	3.16µM*	10.7µM*
Nc1nc2c(nc(Br)n2C2O[C@H]3COP(=O)(O)O[C@@H]3C2O)c(=O)[nH]1 (some centres undefined)	.	.	-1.6%	.	.	.
CCc1ccc2[nH]c(=O)c(CN(Cc3ccccc3OC)C(=O)Nc3ccccc3OC)cc2c1	-14.9%	23.1µM*	-23.0%	-5.3%	-6.5%	-1.1%
COc1ccc(N2CCN(C(CNS(=O)(=O)c3ccc4c(c3)OCCO4)c3ccco3)CC2)cc1 (centres undefined)	-1.6%	14.6µM*	-34.3%	-16.1%	3.7%	1.3%
CC(C)Oc1ccccc1C1C=C(C(=O)O)Nc2ncnn21 (centres undefined)	.	.	-8.0%	.	.	-5.4%
O=C(N/N=C/c1ccc(O)c(O)c1)c1cc(-c2ccccc2)nc2ccccc12	2.7%	1.7%	.	0.4%	-7.7%	15.1µM*
Cc1ccccc1C(=O)N/N=C/c1ccsc1C	?	?	15.8µM*	5.62µM*	?	10.7µM*
Cc1ccc(C(=O)Cn2cnc3ccccc3c2=O)cc1	?	?	11.2µM*	2.51µM*	?	21.3µM*
CSCC[C@@H](C(=O)NCCCCCCCCCCC(=O)N1CCN(C(=O)OC(C)(C)C)CC1)n1cc(CCO)nn1	-29.6%	18.3µM*	.	-2.8%	-6.5%	-1.9%
CCOc1ccc(S(=O)(=O)Nc2nc3ccccc3nc2Nc2ccc(OC)cc2)cc1	.	.	-6.4%	.	.	13.5µM*
COc1ccc(-n2c(=O)c3sc4ccccc4c3n(Cc3ccccc3C)c2=O)cc1OC	.	.	5.0%	.	.	-1.7%
CCCC(=O)Nc1nc2c(ncn2[C@@H]2O[C@H]3COP(=O)(O)O[C@@H]3[C@@H]2OC(=O)CCC)c(=O)[nH]1	.	.	-4.5%	.	.	.
O=C(Nc1ccc2nn(-c3ccccc3)nc2c1)c1ccco1	?	?	3.98µM*	3.55µM*	2.82µM*	?
Cc1nn(C)c(C)c1NC(=O)CCSc1nc(-c2ccco2)cc(C(F)(F)F)n1	-12.0%	-18.3%	-21.8%	-11.9%	-4.4%	0.0%
Cc1ccc(C)c(-c2cc(C(=O)Nc3sc(C)c(C)c3C(N)=O)c3ccccc3n2)c1	-14.9%	18.4µM*	-81.5%	4.2%	-1.1%	-15.1%
Clc1ccc(Cn2nnc(-c3ccccc3)n2)cc1	13.8%	?	29.3%	13.2%	10.1%	?
